# ChEMBL document CHEMBL3988442, “University of Dundee, Small-Polar-MMV Screening Library” (2021)
# Out of some 69,000 compounds screened, about 950 (1.4%) showed an effect of 50% or more. The entries come from a sample that favours strong results as a whole.
# System: Mycobacterium tuberculosis
# Assay: Cornell M. t heat shock assay; also: in the data most compounds retested in dose-response had high values
# Type: functional, organism-based
# Parameters: dose or concentration left out as unconfirmed
row,SMILES,Percent Effect
1,C[C@H]1CN(c2ccccn2)C[C@@]12CCN(c1cccnc1)C2=O.O=C(O)C(F)(F)F.O=C(O)C(F)(F)F,11.35%
2,COc1cc(N2C[C@@H]3COC[C@]3(COc3ncccc3F)C2)ncn1.O=C(O)C(F)(F)F.O=C(O)C(F)(F)F,-28.64%
3,Cc1nc(C)n(CC2CCCN(c3ncnc4ccsc34)C2)n1 (stereo not drawn),56.12%
4,Cc1ccc(CNC(c2cccc(F)c2)c2nccn2C)o1.Cl (stereo not drawn),79.6%
5,CC(C)c1ncc2c(n1)CN(Cc1noc(-c3ccccc3)n1)CC2,59.47%
6,Cn1cccc1C(=O)N1CCO[C@@H]2CN(Cc3nccs3)C[C@@H]2C1.O=C(O)C(F)(F)F,-1.358%
7,Cc1nnc(NC(=O)CN2CCCC(c3ccn[nH]3)C2)s1 (stereo not drawn),101.7%
8,CNC(=O)NC(=O)CN1CCN(CC2CC2)c2ccccc21,34.37%
9,OCc1ccc(CN(CCCn2ccnc2)Cc2ccncc2)o1,-4.525%
10,CC(C)c1nn(C)cc1CNC1CCOc2ccccc21.Cl (stereo not drawn),-5.42%
11,Cc1nc(C(Cc2ccsc2)NC(=O)CN2CCOCC2)sc1C (stereo not drawn),-3.287%
12,COc1cccc(-c2nc(CNCCn3cccn3)cs2)c1,90.69%
13,CCc1nc(C)c(CN2CCOC(Cc3cccc4ccccc34)C2)[nH]1 (stereo not drawn),8.588%
14,CC(Cn1cccn1)NCc1ccc(OCc2ccncc2)cc1 (stereo not drawn),-3.58%
15,Cc1cnn(CC2CCCN2CC(=O)Nc2cc(C)no2)c1 (stereo not drawn),35.93%
16,COc1ccc(CN(C(=O)C2CCCO2)c2ccncc2)cc1 (stereo not drawn),-11.42%
17,Cc1cc(-c2nccs2)nc(C2CCN(Cc3ccncc3)CC2)n1.Cl,-12.67%
18,N#Cc1ccc(NCCNc2ccc(C(F)(F)F)cn2)nc1,51.52%
19,CC(C)(C)c1cn2c(n1)C(CNCc1ccccn1)CCC2 (stereo not drawn),70.45%
20,COc1c(CNC2CCCOc3ccccc32)c(C)nn1C (stereo not drawn),-2.184%
21,COc1c(CNCc2ccc(C(=O)N3CCCC3)cc2)c(C)nn1C.Cl,-14.26%
22,Cc1cnc(CN2CCCCC2c2nc(-c3ccccc3)no2)cn1 (stereo not drawn),5.875%
23,Cc1cccc(CN2CC[C@H]3[C@@H]2CC(=O)N3CC2CC2)n1.O=C(O)C(F)(F)F,-9.975%
24,Cc1cccc(C2CCCCCN2Cc2cn(C)nc2C)c1 (stereo not drawn),5.626%
25,CNC(=O)C1Cn2ccnc2C2(CCN(Cc3ccncc3)CC2)O1.O=C(O)C(F)(F)F.O=C(O)C(F)(F)F.O=C(O)C(F)(F)F (stereo not drawn),-2.036%
26,Cc1cc(C)n(C2CCN(Cc3nc4ccccc4n3C)CC2)n1,-15.39%
27,COc1ccc(-c2cc3cccn(CC(=O)N4CCOCC4)c-3n2)cc1,-34.2%
28,Cc1ccc(C2CCCN2S(=O)(=O)N(C)Cc2cnccn2)o1 (stereo not drawn),-5.103%
